About 3,200 (25%) of roughly 13,000 compounds showed an effect of 50% or more. Some of the results follow.
The compounds below were run on P. falciparum stage V gametocytes. Details: 48 h, 5 µM; inhibitor.
Design: BacTiter-Glo ATP luminescence viability of purified stage V gametocytes in 384-well plates, per cent inhibition versus DMSO

SMILES | % Inhibition [%]
Cc1nnc2c(N(C(=O)NCCc3ccccc3)C(=O)NCCc3ccccc3)cc3cc(Cl)ccc3n12 [TCMDC-135524] | 21.17
Nc1nc(N)c2c(ccc3c2ccn3C2C=CCCC2)n1 (stereo not drawn) [TCMDC-137861] | 26.32
O=C(c1cncc(-c2ccccc2)c1)N(Cc1cncn1Cc1ccccc1F)CC1CC1 [TCMDC-132464] | 14.15
CC(C)NCc1cccc(-c2ccc(-c3nc4ccccc4[nH]3)cc2)c1 [TCMDC-132746] | 23.3
Cc1cccc2[nH]c(-c3ccc(-c4cccc(NC(=O)c5cccc(C(N)=O)c5)c4)cc3)nc12 [TCMDC-132197] | 5.465
Oc1ccc(CCNc2nc(NCc3ccccc3-c3ccccc3)nc(N3CCCNCC3)n2)cc1 [TCMDC-133386] | 28.34
CCN(CCCN1CCCCC1)c1cc(C)nc(Nc2cc(C)ccc2C)n1 [TCMDC-132449] | 18.24
Cn1ccnc1Sc1ncccc1[N+](=O)[O-] [TCMDC-123944] | 5.094
CC(NC(=O)c1ccc(O)c(-c2ccc(Cl)c(Cl)c2)c1)C(=O)NCCN1CCCCC1 (centres unmarked) [TCMDC-140857] | 27.12
CC(C)c1ccc(NC(=O)c2ccc(CN3CCCN(Cc4cccc(Cl)c4)CC3)cc2)cc1 [TCMDC-136418] | 3.705
CCCc1ccc(S(=O)(=O)Nc2ccc3c(c2)CCC3)cc1 [TCMDC-125822] | 10.44
COc1ccc2nc3ccccc3c(NCCN3CCN(C)CC3)c2c1 [TCMDC-138017] | 69.17
CC(C)(C)c1cc(C(=O)N2CCC(c3ccccn3)CC2)n(Cc2ccccc2)n1 [TCMDC-133770] | -53.32
NC(=O)c1cccc(C(=O)Nc2ccc(-c3cccc(-c4nc5ccc(F)cc5[nH]4)c3)cc2)c1 [TCMDC-132196] | -0.7681
NC1CCN(Cc2ccc(-c3ccc(-c4nc5cc(F)ccc5[nH]4)cc3)cc2)C1 (centres unmarked) [TCMDC-133872] | 102.5
Cn1cncc1CCN(Cc1ccc(-c2ccc(C(F)(F)F)cc2)cc1)C(=O)Cn1c(SCc2cccc(F)c2F)cc(=O)c2ccccc21 [TCMDC-141451] | 112.4
CN1CCC(C(=O)N(Cc2ccc(-c3ccc(CNCCc4ccc(S(C)(=O)=O)cc4)cn3)cc2)Cc2cccc(F)c2)CC1 [TCMDC-141507] | 85.53
COc1ccc(C(C(=O)NC2CCN(C[C@H](O)c3ccnc4ccc(OC)cc34)CC2)N2CCN(c3ccc([N+](=O)[O-])cc3)CC2)cc1 (stereo partly drawn) [TCMDC-140992] | -4.461
CCCCn1c(Sc2ccc(C#N)c([N+](=O)[O-])c2)nnc1-c1ccc(OC)cc1 [TCMDC-135583] | 19.44
Cc1cc(NC(=O)N=C(N)N)ccc1Cl [TCMDC-137470] | 23.53
c1cncc(NCc2ccc(-c3cc4ccncc4cc3OC3CCNCC3)s2)c1 [TCMDC-134161] | 28.32
CN(CCCCCNC(=O)/C=C/c1ccc(Cl)c(Cl)c1)CCc1c[nH]c2ccccc12 [TCMDC-139327] | -26.77
CC1(CCc2ccccc2)N=C(N)N=C(N)C1c1ccc(Cl)c(Cl)c1 (centres unmarked) [TCMDC-136376] | 33.71

SMILES | % Inhibition [%]
COc1ccc2nccc([C@@H](O)CN3CCC(NC(=O)c4ccc(Cl)c([N+](=O)[O-])c4)CC3)c2c1 [TCMDC-141037] | -23.07
Cc1nc2nc(N)nc(N)c2c(C)c1Cc1ccc(N)cc1 [TCMDC-137633] | -5.029
CC(C)(CNCc1ccc(Cl)c(Cl)c1)c1nc(-c2ccc(Cl)c(O)c2)c(-c2ccncc2)[nH]1 [TCMDC-140688] | 78.8
COc1cc2c(c(Cl)c1OC)CCN(C(=O)C(F)(F)F)CC2c1ccccc1 (centres unmarked) [TCMDC-132071] | 93.25
NC1=NC(c2ccccc2)(c2ccccc2)C(=O)N1CCOc1ccccc1 [TCMDC-136493] | -46.39
CCCNCc1ccc(-c2ccc(CN(Cc3cccs3)C(=O)C3CCN(C)CC3)cc2)nc1 [TCMDC-141526] | 99.19
Cc1nc(-c2cccc(Nc3nccc(NCC(O)c4ccccc4)n3)c2)cs1 (centres unmarked) [TCMDC-136565] | 4.289
CCCC(=O)NC(NC(=S)Nc1ccc([N+](=O)[O-])cc1)C(Cl)(Cl)Cl (centres unmarked) [TCMDC-125817] | 27.07
Oc1ccc(CN2CCC(NCc3cccc4ccccc34)CC2)cc1 [TCMDC-141654] | 18.51
CCOC(=O)[C@H](Cc1cccc2ccccc12)NC(=O)[C@H](CCC(=O)OC(C)(C)C)NC(=O)c1ccc(N(C)Cc2cnc3nc(N)nc(N)c3n2)cc1 [TCMDC-137288] | 41.06
COc1ccc2ncc(F)c(CCN3C[C@H](CNCc4cc(C#N)c5c(c4)OCCO5)[C@H](O)C3)c2n1 [TCMDC-136275] | 16.8
COc1ccccc1C1CCN(C2CCC(NC(=O)c3ccc4nc(-c5ccc(C)cc5)[nH]c4c3)CC2)CC1 (centres unmarked) [TCMDC-133556] | 115.6
CCN(CCCN1CCCCC1)c1cc(C)nc(Nc2ccc(C)cc2C(F)(F)F)n1 [TCMDC-132444] | -24.78
CCCCCCN1CCCN(Cc2ccc(C(=O)Nc3ccc(C(C)C)cc3)cc2)CC1 [TCMDC-136423] | 90.22
Cc1[nH]c(C)c(-c2ccc(-c3ccc(Cl)cc3)nc2)c(=O)c1Cl [TCMDC-136301] | 72.82
CCn1c(-c2nonc2N)nc2c(-c3cccc(NC(=O)Nc4cccc(C(F)(F)F)c4)c3)ncc(OCCCN)c21 [TCMDC-136178] | 94.17
Cc1cc(C)cc(OCC(O)CN(CCN2CCOCC2)C(=O)Nc2ccc(Br)cc2)c1 (centres unmarked) [TCMDC-141491] | 2.41
CC(Cc1ccc(NS(=O)(=O)c2ccc(CC(C)NCCc3cccc(Cl)c3)cc2)cc1)NCCc1cccc(Cl)c1 (stereo not drawn) [TCMDC-139797] | 48.75
O=C(Nc1ccc2nc(-c3ccccc3)[nH]c2c1)c1cc(-c2ccc3c(c2)OCCO3)n[nH]1 [TCMDC-134398] | 9.818
COc1ccc(Nc2nccc(N3CCC(NC(=O)c4cccc(C#N)c4)C3)n2)cc1 (centres unmarked) [TCMDC-133609] | -14.42
CCc1ccc(OCc2ccccc2C(=O)Nc2ccc3nc(C)cc(N)c3c2)cc1 [TCMDC-125882] | 102.8
COc1cccc(OC)c1C(=O)N1CCC2(CC1)C(=O)N(CC(=O)NC1CCCCC1)CN2c1ccccc1 [TCMDC-125168] | -28.41
CC(=O)NCCNc1cc(N2CCc3ncnc(Nc4ccc(OCc5c(F)cccc5F)c(Cl)c4)c3C2)ncn1 [TCMDC-135455] | 38.09

SMILES | % Inhibition [%]
CCCN(CCCCCCNCCc1ccc(Cl)cc1)CCc1ccc(O)c(O)c1 [TCMDC-131274] | 104.4
Cc1ccc(NC(=O)c2cc(Br)cc(N3CCCN(C)CC3)c2)cc1F [TCMDC-135143] | -89.56
CC(=O)Nc1ccc(C(=O)Nc2cccc(-c3ccc(-c4nc5ccccc5[nH]4)s3)c2)cn1 [TCMDC-136821] | 24.61
Cc1cc2c(cc1C(F)(F)F)N(C(=O)Nc1ccc(OCCN(C)C)c(C(F)(F)F)c1)CC2 [TCMDC-139850] | 18.6
CC1(CCCCN2CCC(Oc3ccc(F)cc3F)CC2)C(=O)Nc2ccccc21 (centres unmarked) [TCMDC-140794] | -43.13
CCCCN(C)CC#Cc1ccc2[nH]c(C)c(Cl)c(=O)c2c1 [TCMDC-136185] | 85.15
CCNc1cc(C(=O)N[C@@H](Cc2ccccc2)[C@H](O)CNC(C)C)cc(N2CC(c3ccccc3)CCS2(=O)=O)c1 (some centres unmarked) [TCMDC-134660] | 43.25
Cc1cc(=O)c(-c2ccc(Oc3ccc(F)cc3)cc2)c(C)[nH]1 [TCMDC-137535] | 37.78
CCCCNC(=O)c1cc(CNC2CCCCC2)ccc1-c1cccc(CNCc2ccc(-c3ccccc3)cc2)c1 [TCMDC-139614] | 92.13
COc1ccc(NC(=O)[C@H](Cc2ccccc2)Nc2nc(NCCN3CCCC3)ncc2C)cc1 [TCMDC-134860] | 27.32
CC[C@H]1CN2CC[C@@H]1C[C@H]2[C@H](O)c1cc(N2CCC(c3ccccc3)CC2)nc2ccc(OC)cc12 [TCMDC-141435] | 91.21
Cc1cc(NC2CCN(CC3CCCCC3)C2)nc(Nc2ccc(Cl)cc2)n1 (centres unmarked) [TCMDC-137018] | 51.98
COc1ccc2nc(C)cc(Nc3ccc(Oc4ccc5ccccc5c4)c(Cl)c3)c2c1 [TCMDC-124209] | -14.35
Cc1cc(=O)c(-c2ccc(Oc3ccc(C(F)(F)F)cc3)cc2)c(C)n1O [TCMDC-138136] | 12.43
Cc1ccc2c(=O)cc(CCc3cccc(F)c3F)n(CC(=O)N(Cc3ccc(-c4ccc(C(F)(F)F)cc4)cc3)C3CCN(C)CC3)c2n1 [TCMDC-141317] | 107
CN1CCN(c2ccnc3ccc(NC(=O)Cc4ccc(Br)c5ccccc45)cc23)CC1 [TCMDC-139254] | 0.9853
CCCCCN1CCCN(Cc2cccc(NC(=O)c3ccc(-c4ccccc4)cc3)c2)CC1 [TCMDC-141845] | -85.57
CCc1nc(N)nc(N)c1-c1ccccc1 [TCMDC-124296] | -28.74
Cc1ccc2cc(C3NC(=O)c4ccccc4N3)c(Cl)nc2c1 (stereo not drawn) [TCMDC-124480] | -10.78
Ic1cc(CNC2CCCCC2)ccc1OCc1cccc(COc2ccc(CNC3CCCCC3)cc2I)c1 [TCMDC-137261] | 115.7
CC(Cc1ccc(OCCCCOc2ccccc2)cc1)NCCc1ccc(Oc2ccccc2)cc1 (centres unmarked) [TCMDC-140021] | 88.65
Fc1ccc2[nH]c(-c3cccc(-c4ccc(CN5CCC(CCN6CCCCC6)CC5)cc4)c3)nc2c1 [TCMDC-133940] | 104.4
